Test results published in PubChem BioAssay (Tox21).
Results filed as inconclusive are left out. Calls of active or inactive are those of the source. The call rests on the fitted dose curve.

Tests used:
[1] = molecular target: Acetylcholinesterase (Homo sapiens) (UniProt P22303); assay: Acetylcholinesterase (AChE) small molecule antagonists: colormetric cell-based qHTS assay (AID 1347395); further: nearly all actives have a fitted effect of over 30% in size; further: potency means the concentration at half of the fitted maximal effect
Procedure, shortened: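 Colorimetric read-out: DTNB detects thiocholine released when cellular AChE in SH-SY5Y cells hydrolyses acetylthiocholine. Cells attached overnight, received compound for 30 min at 37 C, then substrate mix for 90 min at 37 C.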

[2] = molecular target: Acetylcholinesterase (Homo sapiens) (UniProt P22303); assay: Acetylcholinesterase (AChE) small molecule antagonists: enzyme-based qHTS assay (AID 1347397); details: Potency: AChE enzyme activity inhibition; outcome: AChE enzyme activity inhibition; further: nearly all actives have a fitted effect of over 55% in size
Procedure, shortened: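 Enzyme inhibition was scored from DTNB-detected thiocholine formed by recombinant human AChE acting on acetylthiocholine. The 30 min compound preincubation and 10 min substrate reaction were both run at room temperature, with DMSO as vehicle control.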

[3] = molecular target: Acetylcholinesterase (Homo sapiens) (UniProt P22303); assay: Acetylcholinesterase (AChE) small molecule antagonists: fluorescence cell-based qHTS assay (AID 1347398); details: Potency: AChE activity; outcome: AChE activity; further: nearly all actives have a fitted effect of over 50% in size
Procedure, shortened: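 Endogenous acetylcholinesterase of SH-SY5Y neuroblastoma cells is measured in situ. After overnight attachment and 30 min compound exposure, cells receive acetylthiocholine and Thiolite Green; fluorescence is read after 40 min at room temperature.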

[4] = molecular target: Acetylcholinesterase (Homo sapiens) (UniProt P22303); assay: Acetylcholinesterase (AChE) small molecule antagonists: enzyme-based qHTS assay with human liver microsomes (AID 1347399); details: Potency: qHTS inhibition; outcome: qHTS inhibition; further: nearly all actives have a fitted effect of over 60% in size
Procedure, shortened: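 Recombinant human AChE (50 mU/mL in the enzyme mix) and human liver microsomes (0.25 mg/mL final) were preincubated with compound and NADPH (0.25 mg/mL final) for 30 min at 37 C. Acetylthiocholine/DTNB was then added; thiocholine was read colorimetrically after 10 min at room temperature.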
On the % scale 0 is the no-effect control and ±100 the full control effect.

Acetylcholinesterase (Homo sapiens), sequence (P22303 whole entry, looked up): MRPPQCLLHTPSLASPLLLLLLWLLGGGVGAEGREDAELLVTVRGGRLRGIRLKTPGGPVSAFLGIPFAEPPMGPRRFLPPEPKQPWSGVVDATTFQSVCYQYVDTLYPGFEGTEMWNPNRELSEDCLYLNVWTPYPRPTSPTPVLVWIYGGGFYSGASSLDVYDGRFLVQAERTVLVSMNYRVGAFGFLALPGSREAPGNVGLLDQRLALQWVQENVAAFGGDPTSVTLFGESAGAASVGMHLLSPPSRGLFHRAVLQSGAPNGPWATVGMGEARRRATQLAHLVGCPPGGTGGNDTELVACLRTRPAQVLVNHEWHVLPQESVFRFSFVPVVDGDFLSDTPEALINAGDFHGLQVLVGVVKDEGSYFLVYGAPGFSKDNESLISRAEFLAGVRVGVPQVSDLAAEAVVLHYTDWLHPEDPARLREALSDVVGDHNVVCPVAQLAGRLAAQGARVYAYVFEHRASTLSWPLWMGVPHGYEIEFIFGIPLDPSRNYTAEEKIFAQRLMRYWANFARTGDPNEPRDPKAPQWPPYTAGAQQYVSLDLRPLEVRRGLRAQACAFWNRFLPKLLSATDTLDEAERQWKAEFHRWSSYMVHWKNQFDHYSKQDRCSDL

COc1cccc(O)c1O
inactive: Potency [1] | Potency [2] | Potency [3] | Potency [4]

CCN(CC)c1ccc(C(=C2C=CC(=[N+](CC)CC)C=C2)c2cc(S(=O)(=O)O)ccc2S(=O)(=O)[O-])cc1
inactive: Potency [1] | Potency [2] | Potency [3] | Potency [4]

Cc1ccc(CO)cc1
inactive: Potency [1] | Potency [2] | Potency [3] | Potency [4]

CC(C)Cc1ccc(C(C)C(=O)OCc2ccccn2)cc1 (configuration not stated)
inactive: Potency [1] | Potency [2] | Potency [3] | Potency [4]

CC1CCCO1 (configuration not stated)
inactive: Potency [1] | Potency [2] | Potency [3] | Potency [4]

O=C(Nc1ccc([N+](=O)[O-])cc1)Nc1ccc([N+](=O)[O-])cc1 (tested in a mixture with another compound)
inactive: Potency [1] | Potency [2] | Potency [3] | Potency [4]

CCCCCCCCCCCCCCCCCl
inactive: activity, negative = inhibition [1] 0.0979% [at 23.6 µM] | activity change, negative = inhibition [2] 0.4% [at 23.6 µM] | activity change, negative = inhibition [3] -0.0126% [at 23.8 µM] | activity change, negative = inhibition [4] 2.03% [at 23.6 µM]

Cc1ccc(N(CC2=NCCN2)c2cccc(O)c2)cc1
inactive: Potency [1] | Potency [2] | Potency [3] | Potency [4]

COc1ccc2c(c1)c1c3n2CCN(C)C3=NCC1
inactive: Potency [1] | Potency [2] | Potency [3] | Potency [4]

CN=C(NC#N)NCCSCc1csc(N=C(N)N)n1
inactive: Potency [1] | Potency [2] | Potency [3] | Potency [4]

COC(=O)/C=C/C(C)=C\C=C\C(C)=C\C=C\C=C(C)\C=C\C=C(C)\C=C\C(=O)O
inactive: Potency [1] | Potency [2] | Potency [3] | Potency [4]

CO[Si](CCCS)(OC)OC
inactive: Potency [1] | Potency [2] | Potency [3] | Potency [4]

c1cc2c3c(c1)ccc1cccc(c13)C2
inactive: Potency [1] | Potency [2] | Potency [3] | Potency [4]

Cn1cc(C(=O)[C@@H]2CCc3nc[nH]c3C2)c2ccccc21
inactive: Potency [1] | Potency [2] | Potency [3] | Potency [4]

CC(C)(CCl)c1ccccc1
inactive: Potency [1] | Potency [2] | Potency [3] | Potency [4]

CCOc1ccc2c(c1)C(C)CC(C)(C)N2 (configuration not stated)
inactive: Potency [1] | Potency [2] | Potency [3] | Potency [4]

O=C(O)c1cccc(Cl)n1
inactive: Potency [1] | Potency [2] | Potency [3] | Potency [4]

CC(C)=CCCC(C)O (configuration not stated)
inactive: Potency [1] | Potency [2] | Potency [3] | Potency [4]

N#Cc1ccc(C2CCCc3cncn32)cc1 (configuration not stated)
inactive: Potency [1] | Potency [2] | Potency [3] | Potency [4]

Clc1ccc2n[nH]nc2c1
inactive: Potency [1] | Potency [2] | Potency [3] | Potency [4]

OC/C=C/CO
inactive: Potency [2] | Potency [3] | Potency [4]
active: Potency [1] 35.5 µM

CCCc1ccc(O)c(OC)c1
inactive: Potency [1] | Potency [2] | Potency [3] | Potency [4]

C=C(C)C(=O)OCCCCCCCCCCOC(=O)C(=C)C
inactive: Potency [1] | Potency [2] | Potency [3] | Potency [4]

COc1cc(-c2nc(NC(=O)c3cc4cc(C)cc(C)c4n3CC(=O)O)sc2CCC2CCCCC2)c(OC)cc1Cl
inactive: Potency [1] | Potency [2] | Potency [3] | Potency [4]

O=CC1CC1
inactive: Potency [1] | Potency [2] | Potency [3] | Potency [4]

C1CCC2(CCCCO2)OC1
inactive: Potency [1] | Potency [2] | Potency [3] | Potency [4]

CC(C)C(=O)O
inactive: Potency [1] | Potency [2] | Potency [3] | Potency [4]

CCCCCc1ccc(Cl)cc1
inactive: Potency [1] | Potency [2] | Potency [3] | Potency [4]

Oc1ccc2c(c1)Cc1ccccc1-2
inactive: Potency [1] | Potency [2] | Potency [3] | Potency [4]

CC1=CC=C(C(C)C)CC1
inactive: Potency [1] | Potency [2] | Potency [3] | Potency [4]

O=c1cc(CO)occ1O
inactive: Potency [1] | Potency [2] | Potency [3] | Potency [4]

Cc1cc(C(C)(C)C)cc(C)c1CC1=NCCN1
inactive: Potency [1] | Potency [2] | Potency [3] | Potency [4]

CC(=O)Nc1ccccc1C
inactive: Potency [1] | Potency [2] | Potency [3] | Potency [4]

COC(=O)CCC(=O)O
inactive: Potency [1] | Potency [2] | Potency [3] | Potency [4]

Cc1occc1C(=O)Nc1ccc(C(=O)N2CCC(F)(F)/C(=C\C(=O)N3CCC(N4CCCCC4)CC3)c3ccccc32)cc1
inactive: Potency [1] | Potency [2] | Potency [3] | Potency [4]

O=C1Cc2ccccc2N1c1c(Cl)cccc1Cl
inactive: Potency [1] | Potency [2] | Potency [3] | Potency [4]

CC(COc1ccccc1)NN (configuration not stated)
inactive: Potency [1] | Potency [2] | Potency [3] | Potency [4]

c1ccc(-c2nc3ccccc3[nH]2)cc1
inactive: Potency [1] | Potency [2] | Potency [3] | Potency [4]

CC(=O)C=O
inactive: Potency [1] | Potency [2] | Potency [3] | Potency [4]

OC(CN1CCC(Cc2ccc(F)cc2)CC1)c1ccc(Cl)cc1 (configuration not stated)
inactive: Potency [1] | Potency [2] | Potency [3] | Potency [4]

C/C=C(\C)C#N
inactive: Potency [1] | Potency [2] | Potency [3] | Potency [4]

Nc1cc(C(=O)O)c(O)c(S(=O)(=O)O)c1
inactive: Potency [1] | Potency [2] | Potency [3] | Potency [4]

CC1=C(/C=C/C(C)=C/C=C/C(C)=C\C(=O)O)C(C)(C)CCC1
inactive: Potency [1] | Potency [2] | Potency [3] | Potency [4]
